# From PubChem BioAssay (NCI)
# About 83,000 compounds went through this panel and 20% of them were active in at least one assay; those are over-represented in the sample as a whole.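 Compound tested at a single concentration for 48 hours in 96-well plates; a percent growth value below 10 was scored as active.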 Values without a mark were called inactive. Calls of active or inactive are those of the source.
# What was measured:
# Experiment in all cases: NCI-60 one-dose screen, 48 h (100 = growth as untreated, 0 = no growth, -100 = all killed)
# Conditions in all cases: 10 µM unless noted
# NCI-H23 lung = system: NCI-H23 lung
# NCI-H322M lung = system: NCI-H322M lung
# HOP-62 NSCLC = system: HOP-62 NSCLC
# NCI-H460 lung = system: NCI-H460 lung
# HOP-92 NSCLC = system: HOP-92 NSCLC
# NCI-H522 lung = system: NCI-H522 lung
# A549/ATCC NSCLC = system: A549/ATCC NSCLC
# 786-0 renal = system: 786-0 renal
# COLO 205 colon = system: COLO 205 colon
# DU-145 prostate = system: DU-145 prostate
# K-562 leukemia = system: K-562 leukemia
# MALME-3M melanoma = system: MALME-3M melanoma
# MDA-MB-231 breast = system: MDA-MB-231 breast
# RXF 393 renal = system: RXF 393 renal
# SF-268 CNS = system: SF-268 CNS
# SF-295 CNS = system: SF-295 CNS
# SF-539 CNS = system: SF-539 CNS
# UACC-257 melanoma = system: UACC-257 melanoma
# M14 melanoma = system: M14 melanoma
# HCT-15 colon = system: HCT-15 colon
Structure (SMILES),growth (NCI-H23 lung),growth (NCI-H322M lung),growth (HOP-62 NSCLC),growth (NCI-H460 lung),growth (HOP-92 NSCLC),growth (NCI-H522 lung),growth (A549/ATCC NSCLC),growth (786-0 renal),growth (COLO 205 colon),growth (DU-145 prostate),growth (K-562 leukemia),growth (MALME-3M melanoma),growth (MDA-MB-231 breast),growth (RXF 393 renal),growth (SF-268 CNS),growth (SF-295 CNS),growth (SF-539 CNS),growth (UACC-257 melanoma),growth (M14 melanoma),growth (HCT-15 colon)
COc1ccc(C)c2sc(N(Cc3cccnc3)C(=O)c3ccc(C#N)cc3)nc12,7.42% (active),6.37% (active),7.67% (active),-24.4% (active),-3.64% (active),-22.2% (active),6.76% (active),-12.2% (active),1.84% (active),17.3%,4.61% (active),-15.2% (active),-4% (active),-31% (active),10.9%,-28.9% (active),-26% (active),-15.5% (active),4.95% (active),17.5%
CC1(O)COCCCCOc2c(CN)cccc2NC(=O)c2nc(cnc2N)-c2ccc(cc2)S(=O)(=O)C(C)(C)C1 (stereo not given),-66.7% (active),-1.9% (active),-25.5% (active),-61.9% (active),-5.59% (active),-40.5% (active),-52.8% (active),-58% (active),-47.9% (active),-73.4% (active),0.195% (active),-86.6% (active),-76.3% (active),-76.2% (active),-66.6% (active),-90.3% (active),-93.4% (active),-66.4% (active),-76.7% (active),-82.7% (active)
CC(=O)Nc1nc2c(s1)CCc1c-2cn(S(=O)(=O)c2ccccc2)c1-c1ccccc1,82.1%,79.4%,101%,75.3%,87.4%,54.5%,53.4%,88.3%,75.3%,78.4%,37.9%,-23.6% (active),73.6%,85%,71.4%,43.5%,93.5%,93%,36.9%,51.9%
COc1cc(/C=C2\CN(C)C/C(=C\c3cc(CN4CCOCC4)c(O)c(OC)c3)C2=O)cc(CN2CCOCC2)c1O,37.3%,67.5%,68.9%,15.2%,93.2%,41%,56.8%,76.6%,45.2%,28.5%,29.1%,65.6%,69.5%,78%,56.9%,77.1%,34.8%,71.2%,66.4%,64.8%
CN1C(=O)N(C)C2C1NN=c1s/c(=C\c3c[nH]c4ccccc34)c(=O)n12 (stereo not given),38.7%,50.4%,49.2%,1.56% (active),114%,11.5%,24.3%,23.4%,-53.4% (active),5.09% (active),8.94% (active),60.6%,34.7%,44.5%,39.1%,12.8%,2.32% (active),79.5%,12.3%,11.8%
O=C(CSc1nc2ccccc2c(=O)n1-c1ccccc1)Nc1ccc(C(=O)/C=C/c2ccc(Cl)cc2)cc1,93.4%,101%,107%,100%,97.1%,85.3%,97%,102%,108%,109%,90.8%,95.5%,93.3%,127%,115%,105%,113%,89.6%,101%,98.1%
NCCOc1ncccc1/C=C1\c2ccccc2-c2ccc(F)cc21,-6.99% (active),48.4%,11.1%,-33.3% (active),29.8%,37.7%,-51.9% (active),6.26% (active),-30.1% (active),7.83% (active),3.28% (active),32.3%,34.7%,25.2%,23.2%,2.01% (active),11.5%,67.6%,25.2%,3.22% (active)
COc1ccc2sc(N(Cc3cccnc3)C(=O)c3ccc(C#N)cc3)nc2c1,96.3%,101%,94.4%,101%,60.7%,124%,81.9%,69.8%,84%,93.5%,16.4%,60.9%,71.5%,92.8%,87.7%,35.6%,70.5%,-46.3% (active),25.4%,66.1%
COc1ccc(C2C3=C(COC3=O)N(CCO)c3cc4c(cc32)CCC4)cc1OC (stereo not given),29.8%,35.3%,31.6%,-15.1% (active),91.9%,-33.7% (active),19.5%,26.7%,14.9%,-28.1% (active),14.7%,42.8%,24.7%,-42.7% (active),49.1%,-2.08% (active),-20.4% (active),43.6%,-18.4% (active),21.8%
COC(=O)/C(CCC=C(C)C)=C1\[C@@H](OC(C)=O)C[C@@]2(C)[C@H]1C[C@@H](O)[C@H]1[C@@]3(C)CC[C@H](NCCO)[C@@H](C)[C@@H]3CC[C@@]12C,97.7%,101%,106%,105%,93.6%,99.9%,109%,98.7%,103%,104%,94.8%,93%,106%,109%,104%,101%,101%,107%,94.2%,103%
COc1ccc(/C=C/C(=O)c2c(C)nc3ccccc3c2/C=C/c2ccccc2)cc1O,50.6%,42.3%,88.6%,22.8%,65.6%,14.9%,39.5%,99.4%,109%,45.7%,20.9%,86.3%,52.7%,64.1%,57.7%,90.8%,81.7%,68.7%,15.9%,39.1%
COc1ccc(/C=C2\CCC/C(=C\c3ccc(OC)c(OC)c3)C2=O)cc1OC,21.6%,45.4%,28.5%,-46.5% (active),106%,-14% (active),13.8%,0.0865% (active),22.6%,-33.9% (active),10.6%,42.3%,15%,-32.5% (active),30.5%,1.26% (active),13.1%,14%,-2.63% (active),-8.77% (active)
O=c1oc2ccc(-c3ccc(F)cc3F)cc2c(=O)n1-c1ccc(Cl)c(C(F)(F)F)c1,6.77% (active),13.1%,6.97% (active),5.36% (active),-29.4% (active),-12.4% (active),7.35% (active),17.4%,77.1%,21%,10.9%,3.35% (active),56%,-3.32% (active),14.5%,17.4%,29.4%,-9.78% (active),21.5%,15.8%
O=C(Nc1ccc(N2CCNCC2)cc1)c1[nH]ncc1Nc1ncnc2sc3c(c12)CCC3,-68.6% (active),-33.2% (active),-76.2% (active),-81.8% (active),-56.7% (active),-50.3% (active),-71.4% (active),-81.4% (active),-77.2% (active),-92.4% (active),-62.7% (active),-75.9% (active),-84.9% (active),-90.8% (active),-72.3% (active),-77.2% (active),-98.8% (active),26%,-91.1% (active),-85.7% (active)
COc1ccc(Cn2cc(Cn3cc(C=C4C(=O)NC(=O)NC4=O)c4ccccc43)nn2)cc1,62.7%,90.1%,92.4%,48%,84.5%,89.9%,112%,96.7%,108%,92.1%,50.4%,85.5%,-96.3% (active),77.9%,83.3%,77.1%,88.3%,96.4%,82.4%,85.9%
O=C(CCc1nnc2sc(COc3ccccc3)nn12)c1nc2ncccc2[nH]1,85.4%,91.9%,90.7%,93.3%,93.6%,79.4%,107%,108%,107%,106%,107%,91.4%,91.8%,98.4%,96%,103%,100%,98.9%,95.6%,100%
